Experimental findings from PubChem BioAssay (NCATS) are described below.

Inconclusive results are not listed. A number with no mark means an inactive call. Active and inactive are the calls of the source. The call rests on the fitted dose curve; in most records, active means well fitted inhibition curve with a large enough effect; inconclusive means small, poorly fitted or top-dose-only effect; inactive means flat fitted curve, though single readings scatter. Where a SMILES comes first, the peptide text is derived from it. Bridges are numbered along the chain shown (N, C = ends). [ ]: non-standard residue; d: D form. The star is where a group is joined. X1 = CC[C@@H](C)[C@@H](N)C1=N[C@H](C(=O)*)CS1; d(aIle) = CC[C@H](C)[C@@H](N)C(=O)O; dOrn = NCCC[C@@H](N)C(=O)O
On the % scale 0 is the no-effect control and ±100 the full control effect; potency means the concentration at half of the fitted maximal effect.

Sequence of Voltage-gated inwardly rectifying potassium channel KCNH2 (Homo sapiens) (Q12809 whole entry, looked up): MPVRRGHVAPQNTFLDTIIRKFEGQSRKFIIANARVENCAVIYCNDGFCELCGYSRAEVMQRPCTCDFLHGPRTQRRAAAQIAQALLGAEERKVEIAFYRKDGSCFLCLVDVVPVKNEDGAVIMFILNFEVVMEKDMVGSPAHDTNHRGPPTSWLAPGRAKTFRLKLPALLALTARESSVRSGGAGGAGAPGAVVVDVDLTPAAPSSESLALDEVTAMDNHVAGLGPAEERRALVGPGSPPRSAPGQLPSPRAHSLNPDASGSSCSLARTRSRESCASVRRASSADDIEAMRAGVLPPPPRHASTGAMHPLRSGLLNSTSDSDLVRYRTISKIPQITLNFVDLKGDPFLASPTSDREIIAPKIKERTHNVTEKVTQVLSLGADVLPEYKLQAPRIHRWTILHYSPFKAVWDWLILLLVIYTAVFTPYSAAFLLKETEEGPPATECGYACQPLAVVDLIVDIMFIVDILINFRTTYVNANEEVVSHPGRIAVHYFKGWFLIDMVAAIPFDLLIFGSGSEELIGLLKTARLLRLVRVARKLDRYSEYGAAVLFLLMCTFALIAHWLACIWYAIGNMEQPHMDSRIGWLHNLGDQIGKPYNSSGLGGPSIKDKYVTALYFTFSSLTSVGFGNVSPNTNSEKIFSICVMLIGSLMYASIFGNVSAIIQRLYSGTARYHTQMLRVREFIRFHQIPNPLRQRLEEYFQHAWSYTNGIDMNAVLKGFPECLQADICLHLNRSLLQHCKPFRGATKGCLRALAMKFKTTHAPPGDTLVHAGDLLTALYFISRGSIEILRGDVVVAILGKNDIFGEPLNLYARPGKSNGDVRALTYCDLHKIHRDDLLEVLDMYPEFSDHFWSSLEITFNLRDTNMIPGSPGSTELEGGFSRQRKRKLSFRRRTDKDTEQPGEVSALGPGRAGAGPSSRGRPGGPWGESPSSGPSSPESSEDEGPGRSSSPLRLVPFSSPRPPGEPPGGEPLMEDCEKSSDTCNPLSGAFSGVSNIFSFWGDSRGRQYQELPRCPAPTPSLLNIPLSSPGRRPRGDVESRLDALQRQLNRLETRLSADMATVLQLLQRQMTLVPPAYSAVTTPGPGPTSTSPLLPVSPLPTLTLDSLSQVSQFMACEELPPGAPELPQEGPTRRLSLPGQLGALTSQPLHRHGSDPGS

The experiment concerns the target Voltage-gated inwardly rectifying potassium channel KCNH2 (Homo sapiens) (UniProt Q12809). Put plainly: qHTS Assay for Small Molecule Inhibitors of the Human hERG Channel Activity (AID 588834).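 Further: lower thallium flux fluorescence means stronger hERG block; nearly all actives have a fitted effect of over 50% in size.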 On activity change, negative = inhibition: top concentration of the series differs between compounds. The following applies: U2OS BacMam hERG, FluxOR thallium flux fluorescence; series mostly up to 46.1 µM; activity change, negative = inhibition: at the top concentration. The essentials: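 Kinetic FDSS fluorescence; U2OS + hERG BacMam (~100 virus particles/cell); FluxOR Tl+ flux; ~10 min cpd; AC50 (Hill).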
For the compound `Cn1nnnc1SCC1=C(C(=O)O)N2C(=O)[C@@H](NC(=O)[C@H](O)c3ccccc3)[C@H]2SC1`, the “activity change, negative = inhibition” value is 6.43% [at 20.6 µM]. Still for that read-out and setting: with `NC(=O)OC[C@@H]1[C@H](NC(=O)/C(=N\OCC(=O)O)c2csc(N)n2)C(=O)N1S(=O)(=O)O` the figure was 0.525%.

As for `C=C1[C@@H]2CC[C@@H](C2)C1(C)C`, the “activity change, negative = inhibition” value was 19.6%. In the case of `COc1ccc([C@@H]2CC(=O)c3c(O)cc(O[C@@H]4O[C@H](CO[C@@H]5O[C@@H](C)[C@H](O)[C@@H](O)[C@H]5O)[C@@H](O)[C@H](O)[C@H]4O)cc3O2)cc1O`, the “activity change, negative = inhibition” value was 17.6% [at 20.6 µM]. For the compound H-RKDVY-OH, the “activity change, negative = inhibition” value is 2.74%. For the compound `CNC(C)CCC=C(C)C` (stereo unspecified), the Potency is 1.58 µM (active). The same measure, in the same setting: with `OCCN1CCN(CC/C=C2/c3ccccc3Sc3ccc(Cl)cc32)CC1` the figure was 1.58 µM (active). In the case of `CCCCC[C@H](O)/C=C/[C@H]1[C@H](O)CC(=O)[C@@H]1CCCCCCC(=O)O`, the “activity change, negative = inhibition” value was 22.1% [at 20.6 µM]. On the same count and under the same terms, the result for `CCCCC/C=C\CCC(=O)N[C@H]1[C@H](Oc2c3cc4cc2Oc2ccc(cc2Cl)[C@@H](O[C@@H]2O[C@H](CO)[C@@H](O)[C@H](O)[C@H]2NC(C)=O)[C@@H]2NC(=O)[C@H](NC(=O)[C@@H]4NC(=O)[C@H]4NC(=O)[C@@H](Cc5ccc(c(Cl)c5)O3)NC(=O)[C@H](N)c3ccc(O)c(c3)Oc3cc(O)cc4c3)c3ccc(O)c(c3)-c3c(O[C@H]4O[C@H](CO)[C@@H](O)[C@H](O)[C@@H]4O)cc(O)cc3[C@@H](C(=O)O)NC2=O)O[C@H](CO)[C@@H](O)[C@@H]1O` reads 3.68% [at 20.6 µM]. Regarding `CN(C)CCC(O)(c1ccccc1)c1ccccc1Cl` (stereo unspecified), the Potency was 3.16 µM (active). Still for that read-out and setting: the result for `CCN1\C(=C/C=C/C=C/c2sc3ccccc3[n+]2CC)Sc2ccccc21` reads 11.2 µM (active).

Regarding `CC(O)[C@H]1CC[C@H]2[C@@H]3CC[C@@H]4C[C@@H](O)CC[C@]4(C)[C@H]3CC[C@]12C` (stereo partly specified), the “activity change, negative = inhibition” value is -11.5%. Still for that read-out and setting: the result for `CC1=C[C@H](O)CC(C)(C)[C@H]1/C=C/C(C)=C/C=C/C(C)=C/C=C/C=C(C)/C=C/C=C(C)/C=C/C1=C(C)C[C@@H](O)CC1(C)C` reads 7.71%. Still for that read-out and setting: with `NC[C@H]1O[C@H](O[C@H]2[C@H](O)[C@@H](O[C@H]3O[C@H](CO)[C@@H](O)[C@H](N)[C@H]3O)[C@H](N)C[C@@H]2N)[C@H](O)[C@@H](O)[C@@H]1O` the figure was 10.2% [at 20.6 µM]. Consider `CCN(CC)CCOCCOC(=O)C(CC)(CC)c1ccccc1`, for which the Potency was 14.1 µM (active). For the compound `NC(=O)c1ccc[n+]([C@@H]2O[C@H](COP(=O)([O-])OP(=O)(O)OC[C@H]3O[C@@H](n4cnc5c(N)ncnc54)[C@H](O)[C@@H]3O)[C@@H](O)[C@H]2O)c1`, the “activity change, negative = inhibition” value was -2.86% [at 20.6 µM].

In the case of `CC1CS(=O)(=O)CCN1/N=C/c1ccc([N+](=O)[O-])o1` (stereo unspecified), the “activity change, negative = inhibition” value was 13% [at 20.6 µM].

`C[C@@H]1O[C@@H](OC[C@H]2O[C@@H](Oc3c(-c4ccc(OCCO)c(OCCO)c4)oc4cc(OCCO)cc(O)c4c3=O)[C@H](O)[C@@H](O)[C@@H]2O)[C@H](O)[C@H](O)[C@H]1O`: the “activity change, negative = inhibition” value is -0.235%. Same read-out and setting: the result for `NC(N)=NCC1COC2(CCCCC2)O1` (stereo unspecified) reads -3.48% [at 20.6 µM]. Turning to `CC[C@@H](C)[C@@H](N)C1=N[C@H](C(=O)N[C@@H](CC(C)C)C(=O)N[C@@H](CCC(=O)O)C(=O)N[C@@H](C(=O)N[C@@H]2CCCCNC(=O)[C@@H](CC(N)=O)NC(=O)[C@@H](CC(=O)O)NC(=O)[C@@H](Cc3cnc[nH]3)NC(=O)[C@@H](Cc3ccccc3)NC(=O)[C@@H]([C@H](C)CC)NC(=O)[C@@H](CCCN)NC2=O)[C@@H](C)CC)CS1` (X1-LE[d(aIle)][dK][dOrn][dI][dF][dH][dD][dN]; lactam 4-C), the “activity change, negative = inhibition” value was 2.25% [at 20.6 µM]. Consider `NC[C@@H]1CC[C@@H](N)[C@@H](O[C@H]2[C@H](O)[C@@H](O[C@H]3O[C@H](CO)[C@@H](O)[C@H](N)[C@H]3O)[C@H](N)C[C@@H]2N)O1`, for which the “activity change, negative = inhibition” value was 3.15%. The same measure, in the same setting: with `CC(C)CCC[C@@H](C)[C@H]1CC(=O)C2=C3CC[C@H]4C[C@@H](O)CC[C@]4(C)[C@H]3CC[C@@]21C` the figure was -27.1%.

As for `C=C1CC[C@H](O)CC1=C/C=C1\CCC[C@]2(C)[C@@H]([C@H](C)CC[C@@H](O)C(C)(C)O)CC[C@@H]12`, the “activity change, negative = inhibition” value was 8.21%. On the same count and under the same terms, with `C[C@H]1[C@@H](OC(=O)CCC(=O)O)O[C@@H]2OC3(C)CC[C@H]4[C@H](C)CC[C@@H]1[C@@]24OO3` the figure was 3.74%; with `Cc1cc(O)c2c(c1)O[C@@]1(C)CC[C@H]3C(C)(C)CCCC34CO[C@@H]2[C@H]41` (stereo partly specified), -29.4%; with `CNCC(O)c1ccc(OC(=O)C(C)(C)C)c(OC(=O)C(C)(C)C)c1` (stereo unspecified), -7.91% [at 20.6 µM].
